The supplement of paper PMC13094657
± gives the standard deviation of the averaged measurements.

test system: MDA-MB-231; assay: kynurenine production, fold change vs DMSO IFNg/TNF control; higher = more kynurenine produced (less inhibition); details: pre-treatment time: 18 h then 24 h IFNg/TNF
In short: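 MDA-MB-231 cells were seeded in 96-well plates at 7 × 10^4/well and, 24 h later, pre-treated for 18 h with each natural product in 0.1% DMSO. They were then stimulated for 24 h at 37°C with IFNγ (1 U/ml) and TNF (6.25 ng/ml). Supernatants were treated with trichloroacetic acid and p-dimethylaminobenzaldehyde and read at 492 nm against 0–100 μM standards. Kynurenine production is expressed as fold change over cytokine-stimulated vehicle wells on the same plate and, in the first screening round, averaged across duplicate plates.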

Structure (SMILES)	kynurenine production
C[C@@H]1C[C@@H]2O[C@@]3(O[C@@H]2C(C)(C)O)[C@H](O)[C@@]2(C)[C@@H]4CC[C@H]5C(C)(C)[C@@H](O)CC[C@@]56C[C@@]46CC[C@]2(C)[C@@H]13 [Cimigenol] (compound dose: 10 uM)	0.778 ± 0.31
C=C(C)[C@@H]1CC[C@]2(C=O)CC[C@]3(C)[C@H](CC[C@@H]4[C@@]5(C)CC[C@H](O)C(C)(C)[C@@H]5CC[C@]43C)[C@@H]12 [Betulinaldehyde] (compound dose: 10 uM)	0.697 ± 0.12
C[C@@]12C[C@H](c3ccoc3)O[C@@]13C[C@H](OC3=O)[C@H]1[C@H]2C[C@@H]2C[C@H]1C(=O)O2 [Diosbulbin B] (compound dose: 10 uM)	0.779 ± 0.13
O=c1c(-c2ccc(O)cc2)coc2c([C@@H]3O[C@H](CO)[C@@H](O)[C@H](O)[C@H]3O)c(O)ccc12 [Puerarin] (compound dose: 10 uM)	0.927 ± 0.033
C=C[C@@]1(C)CC(=O)[C@]2(O)[C@@]3(C)[C@@H](O)CCC(C)(C)[C@@H]3[C@H](O)[C@H](OC(C)=O)[C@@]2(C)O1 [Forskolin] (compound dose: 10 uM)	1.37 ± 0.25
CC(C)=CCCC(C)CCO (stereo not drawn) [Citronellol] (compound dose: 10 uM)	0.845 ± 0.25
CC(C)=CCC/C(C)=C/CC/C(C)=C/CO [Farnesol] (compound dose: 10 uM)	0.939 ± 0.2
CC(=O)OC1C2C(OC(=O)c3ccccc3)C(C)CC2(OC(C)=O)C(=O)C(C)=CC2C(CCC13CO3)C2(C)C (stereo not drawn) [Euphorbia factor L25] (compound dose: 10 uM)	0.911 ± 0.07
CC(=O)OC(C)(C)CCC(=O)[C@](C)(O)[C@H]1[C@H](O)C[C@@]2(C)[C@@H]3CC=C4[C@@H](C[C@H](O)[C@@H](O)C4(C)C)[C@]3(C)C(=O)C[C@]12C [Cucurbitacin IIa] (compound dose: 10 uM)	0.778 ± 0.07
COc1cc2c(=O)c3c(O)c([C@@H]4O[C@H](CO[C@@H]5OC[C@](O)(CO)[C@H]5O)[C@@H](O)[C@H](O)[C@H]4O)c(O)cc3oc2cc1O [Polygalaxanthone III] (compound dose: 10 uM)	1.01 ± 0.037
C[C@@]12C[C@@]3(O)O[C@@H](O1)[C@]1(COC(=O)c4ccccc4)[C@@H]3C[C@]12O[C@@H]1O[C@H](COC(=O)c2ccccc2)[C@@H](O)[C@H](O)[C@H]1O [Benzoylpaeoniflorin] (compound dose: 10 uM)	0.893 ± 0.11
CC(C)=CCC[C@](C)(O)[C@H]1CC[C@]2(C)[C@@H]1[C@H](O)C[C@@H]1[C@@]3(C)CC[C@H](O[C@@H]4O[C@H](CO)[C@@H](O)[C@H](O)[C@H]4O[C@@H]4O[C@H](CO)[C@@H](O)[C@H](O)[C@H]4O)C(C)(C)[C@@H]3CC[C@]12C [20(S)-Ginsenoside Rg3] (compound dose: 10 uM)	0.969 ± 0.28
CCCCCCCCCC(=O)O[C@@H]1[C@@H](C)[C@@]2(O)[C@@H](C=C(COC(=O)Cc3ccc(O)c(OC)c3)C[C@]3(O)C(=O)C(C)=C[C@@H]23)[C@@H]2C(C)(C)[C@]12OC(=O)CCCCCCCCC [Phorbol 12,13-didecanoate 20-homovanillate] (compound dose: 10 uM)	0.74 ± 0.024
COc1cc2c(cc1O)C(Cc1ccc(O)cc1)[N+](C)(C)CC2 (stereo not drawn) [Magnocurarine] (compound dose: 10 uM)	0.937 ± 0.083
C[C@@H]1CC[C@]2(C(=O)O)CC[C@]3(C)C(=CC[C@@H]4[C@@]5(C)C[C@@H](O)[C@@H](O)C(C)(C)[C@@H]5CC[C@]43C)[C@@H]2[C@]1(C)O [Euscaphic acid] (compound dose: 10 uM)	0.804 ± 0.15
CC(C)=CCC/C(C)=C/CO [Geraniol] (compound dose: 10 uM)	0.829 ± 0.2
CC(=O)O[C@@H]1[C@@H](O)[C@H](O[C@H]2CC[C@]34C[C@]35CC[C@]3(C)[C@@H]([C@@]6(C)CC[C@@H](C(C)(C)O)O6)[C@@H](O)C[C@@]3(C)[C@@H]5C[C@H](O[C@@H]3O[C@H](CO)[C@@H](O)[C@H](O)[C@H]3O)[C@H]4C2(C)C)OC[C@H]1O [Isoastragaloside II] (compound dose: 10 uM)	0.968 ± 0.029
C[C@@H]1O[C@@H](O[C@H]2[C@H](O[C@H]3CC[C@@]4(C)[C@@H](CC[C@]5(C)[C@@H]4CC=C4[C@@H]6CC(C)(C)CC[C@]6(C(=O)O[C@@H]6O[C@H](CO[C@@H]7O[C@H](CO)[C@@H](O)[C@H](O)[C@H]7O)[C@@H](O)[C@H](O)[C@H]6O)CC[C@]45C)[C@]3(C)CO)OC[C@H](O)[C@@H]2O)[C@H](O)[C@H](O[C@@H]2O[C@H](CO)[C@@H](O)[C@H](O)[C@H]2O)[C@H]1O [Macranthoidin A] (compound dose: 10 uM)	1.08 ± 0.014
